# Reference: PubChem BioAssay (NCATS)
# Results filed as inconclusive are left out. Where a call stands in place of a potency, no number is given. The source made the active and inactive calls. Calls follow the shape of the dose curve; as a rule, active = well fitted curve in the direction sought with a large enough effect; inconclusive = small, poorly fitted or top-dose-only effect, or another doubt; inactive = no such curve, though single readings can be large; an effect the other way counts as inactive or inconclusive.
# What was measured:
# [1] = Quantitative High-Throughput drug screen in 47 multiple myeloma cell lines against the NCATS MIPE library collection: FR4_PLB cell viability assay (AID 1918924; also: nearly all actives have a fitted effect of over 35% in size; also: potency is read from the fitted curve at half-maximal effect)
# Summary of the method: (§1)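 Luminescent ATP measurement with CellTiter-Glo gives viability, scaled between DMSO-only wells (100%) and media-only wells (0%). Cells, 500 per well, faced library compounds for 48 hours at 37C.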
# [2] = Quantitative High-Throughput drug screen in 47 multiple myeloma cell lines against the NCATS MIPE library collection: Delta47_JCRB cell viability assay (AID 1918925; also: nearly all actives have a fitted effect of over 45% in size; also: potency is read from the fitted curve at half-maximal effect)
# Summary of the method: (§2)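 qHTS of the MIPE 4.0 collection: 500 myeloma cells/well, 48 h drug exposure at 37C in 5% CO2, then CellTiter-Glo for 5 min at room temperature before luminescence reading.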
# [3] = Quantitative High-Throughput drug screen in 47 multiple myeloma cell lines against the NCATS MIPE library collection: AMO1_DSMZ cell viability assay (AID 1918927; also: nearly all actives have a fitted effect of over 30% in size; also: potency is read from the fitted curve at half-maximal effect)
# Summary of the method: as §2
# [4] = Quantitative High-Throughput drug screen in 47 multiple myeloma cell lines against the NCATS MIPE library collection: ARP1_JJKsccF8 cell viability assay (AID 1918928; also: nearly all actives have a fitted effect of over 40% in size; also: potency is read from the fitted curve at half-maximal effect)
# Summary of the method: (§3)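 Luminescence from CellTiter-Glo, taken after 5 min at room temperature, reports cellular ATP as viability. Cells (500 per well) had been treated 48 h at 37 °C with MIPE 4.0 compounds, scaled between DMSO and medium-only controls.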
# [5] = Quantitative High-Throughput drug screen in 47 multiple myeloma cell lines against the NCATS MIPE library collection: ARD_JJKsccE7 cell viability assay (AID 1918929; also: potency is read from the fitted curve at half-maximal effect)
# Summary of the method: as §2
# [6] = Quantitative High-Throughput drug screen in 47 multiple myeloma cell lines against the NCATS MIPE library collection: KMM1_JCRB cell viability assay (AID 1918960); also: nearly all actives have a fitted effect of over 30% in size; also: potency is read from the fitted curve at half-maximal effect
# Summary of the method: as §3
# [7] = Quantitative High-Throughput drug screen in 47 multiple myeloma cell lines against the NCATS MIPE library collection: JIM3_ECACC cell viability assay (AID 1918963; also: nearly all actives have a fitted effect of over 35% in size; also: potency is read from the fitted curve at half-maximal effect)
# Summary of the method: as §1
# [8] = Quantitative High-Throughput drug screen in 47 multiple myeloma cell lines against the NCATS MIPE library collection: JIM1_ECACC cell viability assay (AID 1918964; also: potency is read from the fitted curve at half-maximal effect)
# Summary of the method: as §2
# [9] = Quantitative High-Throughput drug screen in 47 multiple myeloma cell lines against the NCATS MIPE library collection: INA6_PLB cell viability assay (AID 1918965; also: nearly all actives have a fitted effect of over 55% in size; also: potency is read from the fitted curve at half-maximal effect)
# Summary of the method: (§4)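 Steps: seed 500 cells per well; pin-transfer MIPE 4.0 library; incubate 48 h at 37C, 5% CO2, humidified; add CellTiter-Glo, 5 min room temperature; read luminescence.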
# [10] = Quantitative High-Throughput drug screen in 47 multiple myeloma cell lines against the NCATS MIPE library collection: H1112_PLB cell viability assay (AID 1918967; also: nearly all actives have a fitted effect of over 30% in size; also: potency is read from the fitted curve at half-maximal effect)
# Summary of the method: as §2
# [11] = Quantitative High-Throughput drug screen in 47 multiple myeloma cell lines against the NCATS MIPE library collection: Karpas25_ECACC cell viability assay (AID 1918968; also: nearly all actives have a fitted effect of over 35% in size; also: potency is read from the fitted curve at half-maximal effect)
# Summary of the method: as §2
# [12] = Quantitative High-Throughput drug screen in 47 multiple myeloma cell lines against the NCATS MIPE library collection: KMS27_JCRB cell viability assay (AID 1918970); conditions: KMS27 myeloma cells, CellTiter-Glo ATP viability, 48 h; viability (% of DMSO): at 45.8 µM (top of the series); also: nearly all actives have a fitted effect of over 30% in size; also: potency is read from the fitted curve at half-maximal effect
# Summary of the method: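 KMS27_JCRB myeloma cells, 500 per well, exposed 48 h at 37 C, 5% CO2 to MIPE 4.0 compounds. Viability from ATP by CellTiter-Glo luminescence, normalized to DMSO (100%) and medium-only (0%) wells.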
# [13] = Quantitative High-Throughput drug screen in 47 multiple myeloma cell lines against the NCATS MIPE library collection: Karpas620_DSMZ cell viability assay (AID 1918959); also: nearly all actives have a fitted effect of over 30% in size; also: potency is read from the fitted curve at half-maximal effect
# Summary of the method: as §1
# [14] = Quantitative High-Throughput drug screen in 47 multiple myeloma cell lines against the NCATS MIPE library collection: KHM11_PLB cell viability assay (AID 1918962); also: potency is read from the fitted curve at half-maximal effect; nearly all actives have a fitted effect of over 35% in size
# Summary of the method: as §1
# [15] = Quantitative High-Throughput drug screen in 47 multiple myeloma cell lines against the NCATS MIPE library collection: EJM_DSMZ cell viability assay (AID 1918926; also: nearly all actives have a fitted effect of over 30% in size; also: potency is read from the fitted curve at half-maximal effect)
# Summary of the method: as §2
# [16] = Quantitative High-Throughput drug screen in 47 multiple myeloma cell lines against the NCATS MIPE library collection: JJN3_DSMZ cell viability assay (AID 1918966; also: nearly all actives have a fitted effect of over 50% in size; also: potency is read from the fitted curve at half-maximal effect)
# Summary of the method: as §2
# [17] = Quantitative High-Throughput drug screen in 47 multiple myeloma cell lines against the NCATS MIPE library collection: Karpas417_ECACC cell viability assay (AID 1918961); conditions: Karpas417 myeloma viability, CellTiter-Glo ATP luminescence, 48 h; viability (% of DMSO): at 45.8 µM (top of the series)
# Summary of the method: as §4
Structure (SMILES),Potency [1],Potency [2],Potency [3],Potency [4],Potency [5],Potency [6],Potency [7],Potency [8],Potency [9],Potency [10],Potency [11],Potency [12],Potency [13],Potency [14],Potency [15],Potency [16],Potency [17]
COc1ccc(-c2cc(=O)c3c(O)cc(O[C@@H]4O[C@H](CO[C@@H]5O[C@@H](C)[C@H](O)[C@@H](O)[C@@H]5O)[C@@H](O)[C@H](O)[C@@H]4O)cc3o2)cc1O,inactive,14.8 µM (active),inactive,inactive,inactive,inactive,16.6 µM (active),inactive,26.4 µM (active),13.2 µM (active),11.8 µM (active),inactive,,,,,
O=C(c1ccc(F)c(F)c1Nc1ccc(I)cc1F)N1CC(O)([C@H]2CCCCN2)C1,20.9 µM (active),20.9 µM (active),3.32 µM (active),,10.5 µM (active),11.8 µM (active),14.8 µM (active),,10.5 µM (active),16.6 µM (active),16.6 µM (active),0.264 µM (active),0.105 µM (active),0.0372 µM (active),,,
O=c1[nH]c(=O)n([C@H]2C[C@@H](O)[C@@H](CO)O2)cc1C(F)(F)F,inactive,5.26 µM (active),,,1.32 µM (active),,inactive,,1.87 µM (active),5.26 µM (active),10.5 µM (active),7.43 µM (active),inactive,,1.66 µM (active),inactive,
O=C(O)C1=NC(C(=O)O)CC(C=CN2c3cc(O)c(OC4OC(CO)C(O)C(O)C4O)cc3CC2C(=O)O)=C1 (stereo not drawn),inactive,inactive,,,,inactive,inactive,inactive,inactive,inactive,inactive,,inactive,,inactive,,inactive
CC(C)N(CCCNC(=O)Nc1ccc(C(C)(C)C)cc1)C[C@H]1O[C@@H](n2cc(Br)c3c(N)ncnc32)[C@H](O)[C@H]1O,23.5 µM (active),16.6 µM (active),inactive,20.9 µM (active),inactive,inactive,29.6 µM (active),,18.7 µM (active),,14.8 µM (active),,,,,,
CN(CC=CC#CC(C)(C)C)Cc1cccc2ccccc12,inactive,inactive,inactive,inactive,,inactive,,inactive,,,,inactive,inactive,,,,
CCC(c1ccc(O)cc1)C(CC)c1ccc(O)cc1 (stereo not drawn),5.26 µM (active),0.0026 µM (active),,7.43 µM (active),inactive,inactive,inactive,,inactive,8.33 µM (active),,,inactive,,0.935 µM (active),,
CN[C@H]1[C@@H](O[C@@H]2[C@H](O[C@@H]3[C@@H](O)[C@@H](O)[C@@H](N=C(N)N)[C@@H](O)[C@@H]3N=C(N)N)O[C@H](C)[C@@]2(O)C=O)O[C@@H](CO)[C@@H](O)[C@H]1O,inactive,inactive,,inactive,,inactive,inactive,inactive,inactive,inactive,inactive,inactive,inactive,,inactive,,
NC(N)=Nc1nc(CSCCC(N)=NS(N)(=O)=O)cs1,inactive,10.5 µM (active),,inactive,inactive,inactive,,,11.8 µM (active),16.6 µM (active),11.8 µM (active),,inactive,,23.5 µM (active),,
CCCCCCCCCCCCCCCC(=O)O[C@H]1[C@@H](O)[C@@H](O)[C@@H]([C@H](NC(=O)[C@@H]2C[C@@H](CCC)CN2C)[C@H](C)Cl)O[C@@H]1SC,inactive,inactive,inactive,inactive,,8.33 µM (active),inactive,inactive,,18.7 µM (active),,7.43 µM (active),,,inactive,,
CON(C)C(=O)N1N=C(c2cc(F)ccc2F)S[C@]1(CCCN)c1ccccc1,inactive,inactive,0.001 µM (active),,0.001 µM (active),,inactive,,inactive,inactive,,0.001 µM (active),inactive,,inactive,,
C[C@H]1O[C@@H](n2cc(F)c(=O)[nH]c2=O)[C@H](O)[C@H]1O,inactive,14.8 µM (active),,inactive,,5.26 µM (active),11.8 µM (active),,13.2 µM (active),,18.7 µM (active),,,,inactive,,inactive
O=C1CCCC(=O)C1C(=O)c1ccc(C(F)(F)F)cc1[N+](=O)[O-],inactive,,inactive,inactive,6.62 µM (active),,inactive,,inactive,inactive,inactive,inactive,inactive,,inactive,inactive,inactive
CCCCCCOC(=O)N=C(N)c1ccc(NCc2nc3cc(C(=O)N(CCC(=O)OCC)c4ccccn4)ccc3n2C)cc1,23.5 µM (active),16.6 µM (active),,,,16.6 µM (active),,8.33 µM (active),16.6 µM (active),,,11.8 µM (active),7.43 µM (active),,,18.7 µM (active),
C#CCN(C)CC1=Cc2ccccc2Oc2ccccc21,inactive,,,inactive,,inactive,inactive,inactive,,inactive,,,inactive,,inactive,,
CN(C)CCN(Cc1ccc(Cl)cc1)c1ccccn1,inactive,9.35 µM (active),,inactive,inactive,inactive,inactive,,20.9 µM (active),,11.8 µM (active),,inactive,,,inactive,
